Yeast superoxide: caloric restriction mimetics inhibiting age-related superoxide in yeast | superoxide response (% of plate mean), % at 10 µM | actives 0.18% (n = 330,000) | S. cerevisiae aged cells, superoxide DHE fluorescence; hits give low values;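 active means superoxide response under a set limit, about three screen SD below normal, cut at about 65% in these data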;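 further: yeast aged for seven days with compound at 30 °C before DHE staining; 100% = average MFI of all compound-treated wells on the plate with controls excluded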
PfM18AAP inh: blocks P. falciparum M18 aspartyl aminopeptidase | actives 1.2% (n = 290,000) | AID 1822 | recombinant PfM18AAP, H-Glu-NHMec fluorogenic cleavage | inhibition, % at 7.35 µM;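 active means inhibition above the campaign mean inhibition over all tested compounds plus 3 SD, cut at about 28% in these data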;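 further: 0% = plate median of test compound wells and 100% = 2 mM ZnCl2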
ALR H2O2 inh: inhibitors of human sulfhydryl oxidase ALR. P55789. purified ALR, DTT oxidation, H2O2 HRP-luminol luminescence. inhibition, % (no concentration beside the values). actives 3.8% (n = 290,000);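 active means mean replicate inhibition above about 79%, with every replicate also reaching it, limit read from the data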
Target sequence (P55789 whole entry, looked up): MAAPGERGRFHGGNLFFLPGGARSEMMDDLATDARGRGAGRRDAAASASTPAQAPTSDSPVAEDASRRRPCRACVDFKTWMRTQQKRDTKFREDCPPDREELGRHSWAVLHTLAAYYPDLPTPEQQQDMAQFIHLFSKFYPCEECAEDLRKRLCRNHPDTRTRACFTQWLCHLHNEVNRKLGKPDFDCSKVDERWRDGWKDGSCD
A3G deaminase: APOBEC3G (human) deaminase inhibition; recombinant A3G, ssDNA deamination FAM/TAMRA fluorescence; inhibition, % at 20 µM; actives 0.28% (n = 330,000); AID 493012;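 active means inhibition of at least 40% at 20 µM, with no more than 30% in the related APOBEC3A deaminase screen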;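 further: plate controls were DMSO wells with A3G for no effect and wells lacking A3G enzyme for full effect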
Target sequence (Q9HC16 whole entry, looked up): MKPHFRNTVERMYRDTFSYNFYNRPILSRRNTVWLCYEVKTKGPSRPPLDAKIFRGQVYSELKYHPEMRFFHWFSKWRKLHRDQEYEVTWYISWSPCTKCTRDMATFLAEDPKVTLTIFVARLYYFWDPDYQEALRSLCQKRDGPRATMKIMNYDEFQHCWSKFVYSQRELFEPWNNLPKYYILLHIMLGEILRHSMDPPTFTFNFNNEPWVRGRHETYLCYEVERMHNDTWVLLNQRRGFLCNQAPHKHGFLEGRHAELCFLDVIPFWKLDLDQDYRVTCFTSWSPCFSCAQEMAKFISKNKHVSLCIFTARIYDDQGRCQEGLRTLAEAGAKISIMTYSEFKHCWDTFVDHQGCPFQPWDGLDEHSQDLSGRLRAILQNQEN
CendR NRP1 mod: modulators of CendR peptide binding to human neuropilin-1; FAM-RPARPAR peptide binding to NRP-1, fluorescence polarization; inhibition, % at 25 µM; actives 0.85% (n = 360,000);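 active means inhibition or corrected inhibition above about 18%, plus a signal ratio from 0.5 to 1.5, limit read from the data, passing the limit was not always enough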
A3A deaminase: human APOBEC3A DNA deaminase inhibition. P31941. recombinant A3A, FAM/TAMRA ssDNA deamination fluorescence. inhibition, % at 20 µM. actives 0.41% (n = 330,000);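 active means at least 40% inhibition at 20 µM here, with at most 30% in a related deaminase screen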;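 further: plate controls were A3A with DMSO for no effect and wells lacking A3A enzyme for full effect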
* marks the source's active call; other numbers are inactive results; ? = inconclusive; · = no result given. Only some compounds are listed: those with a hit (about 5.2% of all), similar ones and a draw of the others.

SMILES	Yeast superoxide	PfM18AAP inh	ALR H2O2 inh	A3G deaminase	CendR NRP1 mod	A3A deaminase
CCOC(=O)C1(C)C=C(Nc2ccc(O)cc2)C(=O)N1c1ccc(O)cc1 (stereo not drawn)	102.5	33.7*	99.6*	-1.5	12.2	-1.9
CC(C)n1nnnc1C1c2ccccc2C(=O)N1Cc1ccc(F)cc1 (stereo not drawn)	·	·	·	·	2.0	·
O=C(CSCc1ccco1)NC1CCCC1	76.6	-1.9	98.9*	-7.1	-5.4	-2.1
COc1ccc(N=c2scc(C)n2CCCN2CCCC2=O)cc1	94.8	12.7	99.7*	-10.5	-5.1	-0.2
O=[N+]([O-])c1ccc(C(O)CN=Cc2ccc(O)cc2O)cc1 (stereo not drawn)	103.7	4.4	-6.6	-2.0	12.4	-0.3
O=S(=O)(c1ccc(Cl)cc1)N1CCN(c2nc(-c3cccs3)nc3ccccc23)CC1	·	-9.3	·	·	-2.4	·
Oc1[nH]c2ccccc2c1N=NC(=S)N1CCOCC1	110.9	7.0	89.6*	29.3	-3.7	-8.1
Cc1ccc(-n2nc3c(=O)n(CC(=O)NCCc4ccco4)nc(C)c3c2C)cc1	76.6	4.7	·	2.6	-3.8	2.0
O/N=C/c1ccc2ccccc2n1	104.5	5.1	-2.5	-1.9	-4.4	-0.8
CC(=O)N1CCN(C(=S)c2ccc(N(C)C)cc2)CC1	92.2	-20.9	98.3*	20.3	-5.2	-0.1
COc1ccc(CCNC(=O)C2CCC(=O)N(C3CC3)C2)c(OC)c1 (stereo not drawn)	94.1	-20.3	-15.4	-3.2	15.5	-1.5
CCC1CCCCN1CCCNC(=O)C1CCCN(S(=O)(=O)N2CC(C)CC(C)C2)C1 (stereo not drawn)	101.7	-6.9	-0.4	9.9	27.3*	0.6
O=S1(=O)CC(O)C(Nc2ccccc2Cl)C1 (stereo not drawn)	87.7	6.6	·	0.8	16.0	-1.2
C=CCSC1=N/C(=C\C=C\c2ccco2)C(=O)S1	101.4	11.2	98.7*	84.7	-57.7	97.8
COc1ccc(C(=O)NCc2nnc(SCC(=O)c3ccc(F)cc3)n2C)cc1OC	99.3	·	93.7*	9.1	8.0	0.5
O=S(=O)(Nc1ccc(N2CCCCC2)cc1)c1ccccc1F	75.5	14.0	99.1*	-7.3	-4.1	-4.3
CN(C)/C=C(\C#N)C(=O)Nc1ccc(O)cc1F	90.6	2.6	98.8*	-0.7	3.1	0.5
COc1ccc(C2C3C(=O)N(Cc4ccccc4)C(=O)C3ON2c2ccccc2)c(OC)c1OC (stereo not drawn)	94.0	-6.6	-32.0	-5.5	6.6	-3.0
CC(=O)c1sc(NC(=O)COc2ccc(Cl)cc2Cl)nc1C	105.9	0.3	·	-4.7	7.8	-2.4
Cc1cccc(NC(=S)NN2CCN(C)CC2)c1C	102.1	-24.8	5.9	-5.2	4.1	0.3
O=C(COc1ccccc1[N+](=O)[O-])Nc1ccc(N2CCN(C(=O)c3cccs3)CC2)cc1	105.2	1.6	-3.5	-3.3	-1.7	-0.2
COc1ccccc1N1CCN(c2cc(N3CCCC3)nc(C)n2)CC1	92.9	-0.4	?	-1.1	-0.8	-2.0
O=C(c1ccco1)N1CCN(C(=O)c2cc(-c3ccc(F)cc3)no2)CC1	86.2	-4.5	-9.9	-0.7	2.2	-2.3
CCOCCCNC(=S)Nc1ccc2nc(N3CCCC3)cc(C)c2c1	86.7	-1.9	30.7	-3.6	-4.5	-3.6
O=[N+]([O-])c1cc([N+](=O)[O-])c(Oc2c(F)ccc(F)c2F)cc1NN1CCCCC1	100.0	4.1	95.8*	-4.5	16.9	0.2
SMILES	Yeast superoxide	PfM18AAP inh	ALR H2O2 inh	A3G deaminase	CendR NRP1 mod	A3A deaminase
CC(C)(C)OC(=O)N1CCC(NC(=O)c2nc[nH]c2C(=O)N2CCN(C(=O)OC(C)(C)C)CC2)CC1	115.1	·	-3.0	-12.1	4.1	-2.6
COc1ccc(S(=O)(=O)N(CC(=O)Nc2ccc3c(c2)OCO3)c2ccccc2OC)cc1	97.4	0.2	-5.6	-3.8	-2.2	-2.7
Cc1cccc(N2CCN(C(=O)Cn3nc(C)n4cccc4c3=O)CC2C)c1 (stereo not drawn)	83.1	0.6	91.2*	-9.6	10.6	-0.7
CC(=O)NC1C(=O)N(CCc2ccccc2)c2ccc(Br)cc21 (stereo not drawn)	·	17.1	·	·	34.8*	·
COc1ccc(NC(=O)C2CCCN(S(=O)(=O)c3ccc4c(c3)CCCN4C(C)=O)C2)cc1 (stereo not drawn)	86.5	-2.0	-6.4	-9.4	4.9	-9.6
COc1ccc(-c2cc3ccccc3n2CC(O)CN2CCN(CCO)CC2)cc1 (stereo not drawn)	98.2	2.0	96.5*	-9.4	2.9	-4.3
C[C@@H]1CN([C@@H](C)CO)C(=O)CCCn2nncc2CO[C@H]1CN(C)Cc1ccc2c(c1)OCO2	·	·	·	·	-4.3	·
O=c1c(Cl)c2oc3ccccc3nc-2c2ccccc12	90.9	2.2	-11.1	-7.4	92.3	-1.1
COc1ccc(CCn2c(C)cc3c(c2=O)C(c2ccncc2)C(C#N)=C(N)O3)cc1OC (stereo not drawn)	·	-5.2	·	·	18.7*	·
NC(=O)c1c(NC(=O)C(=O)N2CCOCC2)sc2c1CCCC2	100.3	8.3	-13.5	-9.0	31.6*	-6.4
O=C(O)c1cc(NCc2ccc(F)cc2)ccc1N1CCOCC1	91.5	5.8	96.7*	-3.8	46.3*	-0.9
Cc1ccn2c(C(=O)N/N=C/c3ccc(Cl)cc3)c(C)nc2c1	·	-9.6	·	-6.4	3.5	-3.0
CCn1c(N)c(C(=O)N2CCOCC2)sc1=S	108.3	-3.9	98.2*	12.8	-15.2	-2.0
Cc1c(Cl)cccc1NS(=O)(=O)c1ccc2c(c1)C1C=CCC1C(c1ccc(C(=O)O)cc1)N2 (stereo not drawn)	98.8	6.2	98.0*	18.7	-130.6	28.2
Cc1sc(NC(=O)CSc2nc(O)cc(=O)[nH]2)nc1-c1ccccc1	93.9	3.2	98.6*	-3.4	-12.9	1.8
COc1ccccc1CNC(=O)c1ccc2c(c1)OCO2	104.8	-5.1	-4.5	-3.9	-9.2	0.7
Cc1c(C(=O)Nc2ccc(Cc3ccncc3)cc2)cccc1[N+](=O)[O-]	99.0	-2.0	·	-3.1	18.9	-2.5
O=C(O)CSCC(=O)Nc1ccc(C2CCCCC2)cc1	118.3	3.7	98.4*	1.4	-12.1	2.2
CCCSc1ccc2nc(-c3ccccc3)cn2c1	93.9	-7.9	-8.3	-10.7	-13.1	-5.0
CC1CCCN(C(=O)Cn2cnc3c2c(=O)n(C)c(=O)n3C)C1 (stereo not drawn)	98.5	-5.8	0.0	2.1	9.2	6.6
Fc1ccc(-n2[nH]nnc2=S)cc1N1CCCC1	120.4	-12.5	82.2*	0.6	3.1	-5.5
CCOc1ccc(CNc2nnnn2C)cc1	102.1	0.5	-10.2	-5.0	1.3	-1.6
Cc1ccc(NC(=O)Cc2nnc(SCC(=O)NC3=NCCS3)n2C)cc1	105.4	-12.9	1.1	-1.0	-6.0	2.6
CCOC(=O)c1c(NC(=O)c2ccccc2N(C)S(=O)(=O)c2ccccc2)sc2c1CCCC2	103.2	-8.3	·	1.9	-11.2	0.7
CCc1ccc(NC(=O)CSc2nc(=O)n3cc(C)ccc3n2)cc1	101.7	·	22.5	-8.4	-0.5	-4.6
CS(=O)(=O)N1CCN=C1SCc1ccc(Br)cc1	100.0	2.7	-14.2	-11.3	-5.4	-5.1
CCCNC(=O)c1csc(Nc2cccc3ccccc23)n1	100.7	4.9	-45.9	-5.4	-3.1	-10.2
c1ccc2[nH]c(SCc3cn4cccnc4n3)nc2c1	99.8	-6.2	99.2*	-11.6	6.6	30.3
